From the supplement of paper PMC6555819

Experiments:
Test in all cases: PBM binding z-score (relative to random genomic background probes); higher = stronger binding; sequences stand for … in GC…GCGATTGACAGCGTAGAATGAAGG
[1] = system: PPARg:RXRa DBDmut IVT, anti-RXR (DBD mutation: RXRa K156A/R161A, NR concentration 270 nM, RXRa partner concentration 90 nM)
Outline: (§1)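 Custom Agilent 4×180K protein-binding microarrays carried double-stranded probes. Their 34-nt variable regions held direct-repeat seeds, single-nucleotide variants, half-site ablations and random human genomic background sequences. Arrays were incubated 1 h with ligand-free nuclear receptor dimers in PBS pH 7.4, 2% milk, 0.02% Triton X-100, 1 mM DTT, 0.2 mg/mL BSA and 0.4 mg/ml salmon testes DNA. Antibodies against each partner (one per run) detected binding, and scanned fluorescence was regression-normalized. Binding z-scores use random background probes as reference.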

[2] = system: PPARg:RXRa IVT, anti-PPARg (NR concentration 270 nM, RXRa partner concentration 90 nM)
Outline: as §1

[3] = system: PPARg DBDmut:RXRa IVT, anti-PPARg (DBD mutation: PPARg1 K132A/R137A, NR concentration 270 nM, RXRa partner concentration 90 nM)
Outline: as §1

[4] = system: PPARg DBDmut IVT, anti-PPARg (DBD mutation: PPARg1 K132A/R137A, NR concentration 270 nM)
Outline: as §1

[5] = system: PPARg homodimer (NR concentration 180 nM)
Outline: as §1

[6] = system: PXR:RXRa (NR concentration 270 nM, RXRa partner concentration 90 nM)
Outline: as §1

[7] = system: PXR homodimer (NR concentration 270 nM)
Outline: as §1

[8] = system: RARa:RXR (NR concentration 270 nM, RXRa partner concentration 90 nM)
Outline: as §1

[9] = system: RARa homodimer (NR concentration 270 nM)
Outline: as §1

[10] = system: RARb:RXRa (NR concentration 270 nM, RXRa partner concentration 90 nM)
Outline: as §1

[11] = system: RARb homodimer (NR concentration 270 nM)
Outline: as §1

[12] = system: RARg:RXRa (NR concentration 270 nM, RXRa partner concentration 90 nM)
Outline: as §1

[13] = system: RARg homodimer (NR concentration 270 nM)
Outline: as §1

[14] = system: RXRa DBDmut IVT, anti-RXR (DBD mutation: RXRa K156A/R161A, NR concentration 90 nM)
Outline: as §1

[15] = system: RXRa homodimer (NR concentration 180 nM)
Outline: as §1

[16] = system: THRa:RXRa (NR concentration 90 nM, RXRa partner concentration 90 nM)
Outline: as §1

[17] = system: THRa homodimer (NR concentration 90 nM)
Outline: as §1

[18] = system: VDR:RXRa (NR concentration 270 nM, RXRa partner concentration 90 nM)
Outline: as §1

[19] = system: VDR homodimer (NR concentration 270 nM)
Outline: as §1

Sequence	PBM binding z-score [1]	PBM binding z-score [2]	PBM binding z-score [3]	PBM binding z-score [4]	PBM binding z-score [5]	PBM binding z-score [6]	PBM binding z-score [7]	PBM binding z-score [8]	PBM binding z-score [9]	PBM binding z-score [10]	PBM binding z-score [11]	PBM binding z-score [12]	PBM binding z-score [13]	PBM binding z-score [14]	PBM binding z-score [15]	PBM binding z-score [16]	PBM binding z-score [17]	PBM binding z-score [18]	PBM binding z-score [19]
GATACAGTGTCAAGGCCAGAGTACGCGTATTGAT	0.318	0.795	0.0882	0.292	0.275	-0.0079	0.246	0.272	-0.156	1.46	1.04	0.527	1.03	0.061	0.517	0.471	-0.196	0.126	0.431
CCTTACGGGTCACTGATAGGTTATAGCATTTGGA	3.46	3.73	1.18	0.0564	2.47	3.6	0.321	4.43	1.27	4.02	3.34	5.65	4.89	1.85	5.48	2.74	0.24	3.6	1.17
TCAAGTAGGTTAGGGGCATTCAGAATGGCGTCGA	4.59	3.94	0.0234	0.234	1.35	1	0.86	0.878	0.676	1.51	1.23	0.789	0.56	1.29	1.08	1.45	0.575	1.05	1.48
CCTACTGGGCCATTCAGAGGTCATTGCTCATATG	4.61	4.29	-0.1	-0.505	1.87	4.7	2.5	4.24	0.689	3.01	3.78	4.44	3.16	0.998	3.47	3.03	1.28	3.84	3.65
ATCTCTAGGTAACTAGTTCAGTGAAAGAGAGGAC	2.81	2.6	1.49	0.893	0.154	0.527	0.481	0.382	0.388	0.464	0.47	0.193	0.685	-0.215	0.0901	0.996	0.507	0.369	0.877
ATCTCTAGGTAACAAGTTCAGAGAAAGAGAGGAC	2.92	2.66	0.959	2.27	0.923	1.59	1.6	1.1	1.3	1.53	1.98	1.45	1.32	0.95	1.04	1.49	0.815	2.01	2.72
CGTCAAAGTTCAACTAAGGTAACGTCAAGCACGC	0.771	2.28	0.0665	0.943	3.82	5.69	4.39	4.56	1.85	5.3	4.4	5.96	6.81	4.8	4.81	5.05	1.86	4.83	3.9
GCTGCTAGATCAGGTTGGTCAGCTAACGGGTACG	-0.422	-0.787	-0.302	-0.87	-0.314	-0.686	-0.557	-0.344	-1.48	-0.392	-0.151	-0.607	-0.66	-0.411	-0.416	-0.611	-0.864	-0.639	0.19
CGTCCAAGGTCAATGCTAGGTCAGTGACAGCATT	3.59	4.07	0.933	0.0917	5.74	4.98	1.04	6.17	2.41	5.26	4.95	7.61	6.78	3.65	5.25	4.63	2.99	4.87	2.97
AGAACGAGGGCACGCTGGGTTGATAGCAGAGTAG	3.63	3.69	1.12	0.143	0.498	1.25	0.183	1.17	0.372	2.41	1.28	2.01	2.36	1.87	1.56	2.5	0.224	2.53	2.08
TCTTGAAGATCAAAGGTTAAGAAAGCCGAAGCCT	1.75	1.72	0.267	0.871	1.22	2.3	0.147	3.49	0.254	2.07	1.32	2.04	0.685	0.731	3.74	1.37	-0.659	1.64	-0.364
AGAATGAGGTTATCAAAGATCAGGGAAACGCTTG	2.98	2.51	1.56	0.266	0.544	1.25	0.0151	1.6	0.154	1.33	0.294	1.47	1.24	1.49	2.28	2.58	0.571	1.12	0.495
ACTAGTTGGTCGGCTGAGGTCACACACAATTCGG	0.828	2.09	0.508	0.979	2.33	5	2.11	4.72	1.23	3.08	4.05	3.76	3.25	1.12	4.19	4.77	5.24	3.94	3.84
CATACAGGGTCAGCTAGGCCAGAGCAGGGACGGC	0.983	2.45	0.782	0.361	1.29	2.04	0.078	2.84	0.253	4.15	3.07	4.3	4.47	1.32	4.21	3.18	0.613	3.75	0.954
CCTAGTTGATCAAGGTCACACACGCTATAGGTAC	2.26	3.44	1.49	1.07	3.39	4.28	3.62	4.24	2.05	3.95	4.44	4.24	4.06	2.8	4.2	4.25	4.11	4.91	4.32
